# Laboratory results published in PubChem BioAssay (NCI).
# This is part of a sample that, as a whole, favours compounds with a hit. Of some 79,000 tested, about 15% had one in any assay. A number with no mark means an inactive call. The source made the active and inactive calls. No stated cut-off is given here; in the data, active means growth inhibition above about 70%; inactive means the rest.
# Experiments:
# [1] = NCI Yeast Anticancer Drug Screen. Data for the rad50 strain (AID 155);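 further: 0% = growth of vehicle-only cultures of the same strain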; conditions: S. cerevisiae rad50 strain growth inhibition; at 50.0 µM; active compounds read high
# Procedure, shortened: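 Growth of the mutant yeast was measured after compound exposure and referenced to vehicle-treated cultures.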
# [2] = NCI Yeast Anticancer Drug Screen. Data for the mec2-1 strain (AID 157); conditions: S. cerevisiae mec2-1 strain, at 50.0 µM, active compounds read high
# Procedure, shortened: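 Growth inhibition is read against vehicle-treated controls after compound exposure of the mec2-1 yeast strain, which is defective in DNA damage repair or cell cycle control.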
# [3] = NCI Yeast Anticancer Drug Screen. Data for the sgs1 mgt1 strain (AID 161);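 further: 0% = growth of cultures given vehicle only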; conditions: S. cerevisiae sgs1 mgt1 strain, at 50.0 µM, active compounds read high
# Procedure, shortened: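 Growth of a repair-deficient yeast mutant was monitored after compound treatment and expressed as inhibition relative to vehicle-treated cultures.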
# [4] = NCI Yeast Anticancer Drug Screen. Data for the cln2 rad14 strain (AID 165);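 further: 0% = growth equal to vehicle treated cultures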; conditions: S. cerevisiae cln2 rad14 strain, at 50.0 µM, active compounds read high
# Procedure, shortened: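 Growth inhibition, relative to vehicle-treated controls, is the read-out. The test organism is a yeast strain with defined genetic alterations, cln2 rad14.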
# [5] = NCI Yeast Anticancer Drug Screen. Data for the bub3 strain (AID 167); conditions: S. cerevisiae bub3 mutant strain, at 50.0 µM, active compounds read high
# Procedure, shortened: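 Whole-cell yeast assay. The mutant strain was incubated with compounds, and growth inhibition was determined by comparison with vehicle-treated cells.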
# [6] = NCI Yeast Anticancer Drug Screen. Data for the mlh1 rad18 strain (AID 175); conditions: S. cerevisiae mlh1 rad18 strain growth inhibition; at 50.0 µM; active compounds read high
# Procedure, shortened: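 Cells of a genetically altered yeast strain, deficient in DNA damage repair, were treated with compound. Their growth was then compared with that of vehicle-treated cultures to give inhibition.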
Structure (SMILES),growth inhibition [1],growth inhibition [2],growth inhibition [3],growth inhibition [4],growth inhibition [5],growth inhibition [6]
O=C(/C(=C(/[O-])C(F)(F)F)[n+]1ccc2ccccc2c1)C(F)(F)F,-16.4%,-2.4%,-5.3%,-40.1%,-28.6%,-0.4%
COc1cc(CC(NC(=O)c2ccccc2)C(C)=O)cc(OC)c1OC (stereo not given),-9.7%,9.35%,-5.4%,-26.2%,27.8%,-4.1%
CC(=O)OC1OC(COC(=O)c2ccccc2)C(OC(=O)c2ccccc2)C1OC(=O)c1ccccc1 (stereo not given),-60.6%,-12.8%,-13.2%,-33.9%,-0.65%,2.95%
CC(=O)OCC(=O)c1cc(C)n(C)c(=O)c1CN1C(=O)c2ccccc2C1=O,-10.7%,9.05%,2.2%,-36.3%,10.6%,-12.7%
COc1cc(OC)c(NC(=O)/C=C/c2ccccc2)cc1Cl,-3.45%,-75.7%,7.85%,-21.4%,11.2%,21%
Cc1ccc(NC(=O)Nc2cccc(Cl)c2C)cc1C,3.75%,11.5%,12.8%,-1.85%,8.45%,-15.9%
COc1ccc(C2(C)c3ccccc3C(=O)C(C)(C)C2(C)CC(=O)O)cc1 (stereo not given),-0.65%,6.45%,-1.8%,-9.7%,5.05%,5.2%
NC1=Nc2cc(C(F)(F)F)ccc2Sc2nc3ccccc3n21,4%,-15.8%,20.1%,13.2%,22.4%,5.65%
C[N+]1(C)C/C(=C\c2ccc(O)cc2)C(=O)/C(=C/c2ccc(O)cc2)C1,-0.75%,-16.3%,4.05%,-6%,-9.75%,-14.2%
O=CNNC(=O)CN1C(=O)c2ccccc2C1=O,3.3%,-0.45%,3.4%,17.8%,-3.35%,-6.65%
Cc1ccc(C(C)C)cc1NC(=O)NCCCl,-9.8%,10.6%,2.8%,-33.3%,-9.6%,-6.4%
COc1ccc2nc3cc(Cl)ccc3c(NC(C)CCCN(C)C)c2n1 (stereo not given),44.8%,42.8%,64.2%,31.2%,46.3%,65%
C/C(CC1CCCCC1)=N\NC(N)=O,0.25%,1.35%,-5.8%,13.2%,-10.9%,-27.1%
ClCCn1nc2c(c1-c1ccccc1)CCc1ccccc1-2,-8%,-1.05%,-10.4%,-19.4%,11.1%,-2.85%
CCCCCCCCCCCC1=c2o[nH]c2=C(c2ccccn2)C(=O)C1=O,-15.2%,-6.6%,6.5%,-45.5%,11.4%,-0.75%
C/C=C/c1ccc(OC(C)C(=O)c2ccc3c(c2)OCO3)c(OC)c1 (stereo not given),-12.4%,-28.9%,8.8%,-10.5%,6.7%,-7.05%
COC(=O)C(CCc1ccccc1[N+](=O)[O-])C(=O)OC,38.6%,10.8%,11.7%,-4.45%,43%,34.1%
C1=CC2C3CSCC3C1C1CC21 (stereo not given),7.95%,-7.85%,-4.4%,-35.1%,-17%,-3.05%
O=C(Nc1cc([N+](=O)[O-])cc2c1[nH]c(=O)c1ccccc12)C(F)(F)F,26.2%,-2.8%,10.8%,-41.2%,-7.4%,-0.25%
CCOC(=O)NC,14.4%,1.6%,-19.6%,3.85%,-1%,9.8%

Structure (SMILES),growth inhibition [1],growth inhibition [2],growth inhibition [3],growth inhibition [4],growth inhibition [5],growth inhibition [6]
COc1ccc(C)cc1CC(=O)O,7.5%,3.05%,-21.4%,4.1%,6.25%,-9.2%
c1ccc2nc3c(nc2c1)sc1nc2ccccc2n13,9.65%,3.4%,-11.9%,10.9%,8.3%,17.1%
Cc1ccc(C2(c3ccc(Cl)cc3)c3ccccc3C3=NCCN32)cc1 (stereo not given),19.9%,9.15%,25.6%,23%,28.1%,30.7%
C/C(=N/NC(=O)NN)c1cccc(O)c1,3.1%,-11.8%,-16.6%,2.15%,-4.5%,-19.2%
CCOc1cc(CC[N+](C)(C)C)c2c(ccc3ccc(OC)c(OC)c32)c1OC,18.1%,-10.8%,-5.4%,13.5%,-15.8%,-14.2%
COc1ccc(/C(=N\NC(=O)C(=O)NN)C(c2ccc(OC)cc2)C2(O)C(=O)Nc3ccccc32)cc1 (stereo not given),-19.6%,-20.2%,-22.6%,-65.1%,12.9%,-18.1%
O=c1nc(NC2CC2)ccn1C1OC(CO)C(O)C1O (stereo not given),-3.75%,-4.25%,-1%,-0.25%,4.35%,-20.9%
Cc1c(Cl)c(N)c(Cl)c(Cl)c1Cl,15.7%,-4.5%,19.1%,-7.3%,28.6%,8.75%
O=Cc1cccc(OC(=O)Nc2ccccc2)c1,39%,24.8%,24.5%,-17.5%,17.1%,0.95%
COC(OC)c1cc(C(=O)O)c2ccccc2n1,-9.45%,-31.2%,-9.85%,-4.6%,-22.2%,-6.6%
Cc1ccc(S(=O)(=O)CCOC(=O)Nc2ccccc2)cc1,2.5%,12.6%,1.7%,-12.4%,-14.6%,11.5%
CCc1cccc(C)c1NC(=O)C1=C(C)NC(C)=C(C(=O)Nc2c(C)cccc2CC)C1c1ccc([N+](=O)[O-])cc1,40.8%,34.2%,42.2%,18.4%,36.9%,46.7%
Oc1ccc(Br)cc1C(=S)N1CCOCC1,9.3%,18.4%,4.45%,3.6%,-10.1%,37.2%
O=C(NC1CCCCC1)Oc1ccc(-c2ccccc2)cc1Cl,98.7% (active),99.3% (active),98.3% (active),98.2% (active),99% (active),99.1% (active)
O=C(CC(=O)c1ccccc1)CC(=O)c1ccc(C(=O)CC(=O)CC(=O)c2ccccc2)cc1,29.4%,1.3%,30.9%,0.85%,-1.8%,22.4%
Nc1cc(Cl)ccc1N1C(=O)C=CC1=O,-26.6%,-14.8%,1.25%,-6.25%,-9.1%,18.6%
Cc1cc2c(c(C)c1O)C(C)(C)CN2C(=O)C(C)(C)C,-12.2%,-53%,2.55%,-8.85%,2.1%,-10.9%
CC(=O)N1CN2C(=O)CCC2c2ccccc21 (stereo not given),-7.85%,1.4%,-14.2%,9.25%,-21.5%,-48.2%
CC1=COC2(CC1)OC1CC3C4CCC5CC(O)CCC5(C)C4CCC3(C)C1C2C (stereo not given),72.5% (active),60%,87.3% (active),45.5%,39.5%,83% (active)
Cc1cccc(/C=N\N=C\c2cccc(C)n2)n1,3.9%,-10.2%,-3.25%,-3%,-1.45%,23.3%
